Test [1] addresses T1, Ephrin type-B receptor 4 (Homo sapiens) (UniProt P54760).
T1 sequence (whole entry): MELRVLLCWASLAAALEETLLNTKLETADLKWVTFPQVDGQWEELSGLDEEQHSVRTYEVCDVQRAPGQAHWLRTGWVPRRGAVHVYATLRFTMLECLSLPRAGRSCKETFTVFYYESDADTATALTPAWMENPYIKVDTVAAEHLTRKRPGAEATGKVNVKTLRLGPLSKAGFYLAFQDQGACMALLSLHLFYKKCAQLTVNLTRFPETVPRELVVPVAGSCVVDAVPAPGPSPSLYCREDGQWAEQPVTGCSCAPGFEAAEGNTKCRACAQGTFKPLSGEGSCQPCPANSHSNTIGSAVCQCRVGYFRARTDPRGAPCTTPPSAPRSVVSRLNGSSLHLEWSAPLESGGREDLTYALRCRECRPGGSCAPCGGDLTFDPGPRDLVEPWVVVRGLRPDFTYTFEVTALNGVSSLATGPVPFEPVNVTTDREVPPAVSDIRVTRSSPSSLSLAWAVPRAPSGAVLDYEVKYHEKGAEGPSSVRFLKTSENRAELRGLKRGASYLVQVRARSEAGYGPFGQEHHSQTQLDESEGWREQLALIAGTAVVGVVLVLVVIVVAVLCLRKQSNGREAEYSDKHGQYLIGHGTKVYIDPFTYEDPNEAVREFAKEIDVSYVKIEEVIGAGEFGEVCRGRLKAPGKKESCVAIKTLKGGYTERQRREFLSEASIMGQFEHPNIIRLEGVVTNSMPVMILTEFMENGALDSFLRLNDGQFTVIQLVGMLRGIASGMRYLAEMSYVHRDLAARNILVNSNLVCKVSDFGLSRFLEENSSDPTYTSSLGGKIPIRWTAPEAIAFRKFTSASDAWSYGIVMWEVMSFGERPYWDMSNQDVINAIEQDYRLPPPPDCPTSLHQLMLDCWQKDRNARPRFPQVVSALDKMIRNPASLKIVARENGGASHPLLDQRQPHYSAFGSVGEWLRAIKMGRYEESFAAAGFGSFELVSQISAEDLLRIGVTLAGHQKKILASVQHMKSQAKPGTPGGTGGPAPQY
Conditions: at 1 µM; call rule not given here.

The target in test [2] is T1, Ephrin type-B receptor 4 (Homo sapiens). To be noted: at 10 µM.
Test [3] concerns the target Focal adhesion kinase 1 (Homo sapiens) (UniProt Q05397). Conditions: at 10 µM.
In test [4] the target is Fibroblast growth factor receptor 2 (Homo sapiens) (UniProt P21802). To be noted: at 1 µM.
Sequence of Fibroblast growth factor receptor 2 (Homo sapiens) (P21802 22-821 limits assumed): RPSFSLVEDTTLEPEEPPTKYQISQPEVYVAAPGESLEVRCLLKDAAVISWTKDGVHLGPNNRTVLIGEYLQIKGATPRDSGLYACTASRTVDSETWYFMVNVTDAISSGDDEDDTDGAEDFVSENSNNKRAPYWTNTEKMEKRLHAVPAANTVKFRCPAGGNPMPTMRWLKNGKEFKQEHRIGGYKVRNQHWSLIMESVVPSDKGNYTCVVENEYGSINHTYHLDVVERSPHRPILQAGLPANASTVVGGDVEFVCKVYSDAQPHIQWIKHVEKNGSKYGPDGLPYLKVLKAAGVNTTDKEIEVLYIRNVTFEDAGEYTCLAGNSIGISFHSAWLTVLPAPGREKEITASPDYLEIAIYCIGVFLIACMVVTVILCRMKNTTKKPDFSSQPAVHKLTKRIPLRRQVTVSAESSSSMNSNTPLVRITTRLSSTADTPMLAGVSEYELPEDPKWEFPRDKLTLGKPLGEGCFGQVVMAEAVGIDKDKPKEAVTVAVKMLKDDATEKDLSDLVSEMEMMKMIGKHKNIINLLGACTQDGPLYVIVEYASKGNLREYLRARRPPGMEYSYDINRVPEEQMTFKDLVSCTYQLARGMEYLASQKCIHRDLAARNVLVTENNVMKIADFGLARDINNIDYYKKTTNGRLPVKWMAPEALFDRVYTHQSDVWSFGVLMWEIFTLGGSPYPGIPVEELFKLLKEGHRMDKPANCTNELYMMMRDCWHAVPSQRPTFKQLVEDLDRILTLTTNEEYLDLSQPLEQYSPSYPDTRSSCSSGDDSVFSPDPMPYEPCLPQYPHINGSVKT
The target is the same in test [5]. Conditions: at 10 µM.
Test [6] deals with T2, Ephrin type-B receptor 1 (Homo sapiens) (UniProt P54762).
T2 sequence (whole entry): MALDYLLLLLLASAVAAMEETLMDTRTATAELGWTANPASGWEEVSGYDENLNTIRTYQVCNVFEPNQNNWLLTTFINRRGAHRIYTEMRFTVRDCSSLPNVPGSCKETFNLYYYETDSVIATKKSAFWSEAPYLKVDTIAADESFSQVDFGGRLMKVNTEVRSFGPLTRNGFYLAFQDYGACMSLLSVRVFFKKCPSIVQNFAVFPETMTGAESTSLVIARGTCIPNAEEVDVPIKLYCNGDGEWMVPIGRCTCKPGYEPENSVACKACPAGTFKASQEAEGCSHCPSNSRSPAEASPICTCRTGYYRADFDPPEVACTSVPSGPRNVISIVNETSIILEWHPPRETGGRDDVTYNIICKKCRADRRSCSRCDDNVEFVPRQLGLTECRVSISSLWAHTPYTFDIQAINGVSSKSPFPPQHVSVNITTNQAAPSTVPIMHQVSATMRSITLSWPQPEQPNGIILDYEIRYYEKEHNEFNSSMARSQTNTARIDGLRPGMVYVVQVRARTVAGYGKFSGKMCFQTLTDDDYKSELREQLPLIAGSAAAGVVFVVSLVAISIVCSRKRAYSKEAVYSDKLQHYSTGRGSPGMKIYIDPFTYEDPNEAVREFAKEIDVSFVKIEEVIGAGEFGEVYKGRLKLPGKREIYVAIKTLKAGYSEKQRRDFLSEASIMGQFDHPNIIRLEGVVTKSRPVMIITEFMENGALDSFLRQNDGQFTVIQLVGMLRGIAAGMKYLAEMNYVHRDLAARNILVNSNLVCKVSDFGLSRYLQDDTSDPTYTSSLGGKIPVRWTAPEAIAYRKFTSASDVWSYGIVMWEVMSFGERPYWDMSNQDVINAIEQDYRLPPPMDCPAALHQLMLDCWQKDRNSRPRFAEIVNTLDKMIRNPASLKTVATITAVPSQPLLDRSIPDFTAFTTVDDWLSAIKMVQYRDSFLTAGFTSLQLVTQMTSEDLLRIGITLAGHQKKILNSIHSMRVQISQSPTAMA
Conditions: at 10 µM.

The target in test [7] is Focal adhesion kinase 1 (Homo sapiens) (UniProt Q05397). To be noted: at 1 µM.
Sequence of Focal adhesion kinase 1 (Homo sapiens) (Q05397 2-1052 limits assumed): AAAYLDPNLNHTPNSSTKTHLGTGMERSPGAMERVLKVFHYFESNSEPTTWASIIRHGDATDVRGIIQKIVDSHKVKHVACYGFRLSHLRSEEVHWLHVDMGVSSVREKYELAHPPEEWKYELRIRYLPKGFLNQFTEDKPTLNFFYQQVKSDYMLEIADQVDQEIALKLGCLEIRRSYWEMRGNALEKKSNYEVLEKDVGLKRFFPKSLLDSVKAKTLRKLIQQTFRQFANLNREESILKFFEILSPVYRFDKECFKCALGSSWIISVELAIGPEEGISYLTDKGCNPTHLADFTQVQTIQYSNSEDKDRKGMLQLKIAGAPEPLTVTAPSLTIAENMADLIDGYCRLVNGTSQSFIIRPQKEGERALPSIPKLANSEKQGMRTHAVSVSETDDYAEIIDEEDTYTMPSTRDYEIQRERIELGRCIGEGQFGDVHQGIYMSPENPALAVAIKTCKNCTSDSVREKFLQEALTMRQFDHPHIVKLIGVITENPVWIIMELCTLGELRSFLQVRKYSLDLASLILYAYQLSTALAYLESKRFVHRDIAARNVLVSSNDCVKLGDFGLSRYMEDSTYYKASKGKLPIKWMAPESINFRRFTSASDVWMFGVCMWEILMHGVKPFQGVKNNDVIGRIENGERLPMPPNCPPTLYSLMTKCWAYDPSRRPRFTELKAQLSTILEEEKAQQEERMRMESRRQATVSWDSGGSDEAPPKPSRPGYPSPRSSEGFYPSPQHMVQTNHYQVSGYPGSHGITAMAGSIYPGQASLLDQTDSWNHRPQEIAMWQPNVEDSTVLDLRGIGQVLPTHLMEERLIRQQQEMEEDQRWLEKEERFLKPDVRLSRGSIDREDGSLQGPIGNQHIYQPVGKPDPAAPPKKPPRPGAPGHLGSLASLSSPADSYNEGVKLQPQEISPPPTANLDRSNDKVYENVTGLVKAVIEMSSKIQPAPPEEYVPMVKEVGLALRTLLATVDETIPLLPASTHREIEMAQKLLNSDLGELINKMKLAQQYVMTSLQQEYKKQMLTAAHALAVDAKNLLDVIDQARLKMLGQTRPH
Test [8] has as its target Fibroblast growth factor receptor 4 (Homo sapiens) (UniProt P22455). To be noted: at 1 µM.
Test [9] addresses Tyrosine-protein kinase Fer (Homo sapiens) (UniProt P16591). Conditions: at 1 µM.
The target of test [10] is Receptor tyrosine-protein kinase erbB-4 (Homo sapiens) (UniProt Q15303). Conditions: at 10 µM.
For test [11], the target named is Fibroblast growth factor receptor 1 (Homo sapiens) (UniProt P11362). To be noted: at 1 µM.
Sequence of Fibroblast growth factor receptor 1 (Homo sapiens) (P11362 22-822 limits assumed): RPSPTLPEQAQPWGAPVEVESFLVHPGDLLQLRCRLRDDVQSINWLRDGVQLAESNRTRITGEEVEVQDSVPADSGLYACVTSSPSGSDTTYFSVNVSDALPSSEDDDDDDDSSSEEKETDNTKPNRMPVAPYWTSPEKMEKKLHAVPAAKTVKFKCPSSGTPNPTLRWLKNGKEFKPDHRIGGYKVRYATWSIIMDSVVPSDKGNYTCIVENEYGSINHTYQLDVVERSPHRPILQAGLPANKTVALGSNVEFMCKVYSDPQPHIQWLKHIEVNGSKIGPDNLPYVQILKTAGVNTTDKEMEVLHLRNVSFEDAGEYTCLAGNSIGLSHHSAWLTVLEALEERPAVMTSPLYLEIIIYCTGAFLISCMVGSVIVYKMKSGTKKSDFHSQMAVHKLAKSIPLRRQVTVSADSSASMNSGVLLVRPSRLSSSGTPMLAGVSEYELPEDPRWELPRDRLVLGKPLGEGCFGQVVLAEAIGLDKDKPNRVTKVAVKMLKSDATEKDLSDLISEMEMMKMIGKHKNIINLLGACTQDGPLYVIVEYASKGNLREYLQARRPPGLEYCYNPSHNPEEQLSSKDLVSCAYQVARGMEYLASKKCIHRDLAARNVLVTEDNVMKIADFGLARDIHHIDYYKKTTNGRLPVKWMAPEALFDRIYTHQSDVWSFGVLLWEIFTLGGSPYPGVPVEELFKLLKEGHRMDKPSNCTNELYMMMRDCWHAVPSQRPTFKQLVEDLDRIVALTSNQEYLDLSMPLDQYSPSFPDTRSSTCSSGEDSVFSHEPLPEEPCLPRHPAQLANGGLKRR
The target in test [12] is Receptor tyrosine-protein kinase erbB-4 (Homo sapiens) (UniProt Q15303). Conditions: at 1 µM.
The target of test [13] is Fibroblast growth factor receptor 1 (Homo sapiens) (UniProt P11362). To be noted: at 10 µM.
The target in test [14] is Fibroblast growth factor receptor 3 (Homo sapiens) (UniProt P22607). To be noted: at 1 µM.
Sequence of Fibroblast growth factor receptor 3 (Homo sapiens) (P22607 23-806 limits assumed): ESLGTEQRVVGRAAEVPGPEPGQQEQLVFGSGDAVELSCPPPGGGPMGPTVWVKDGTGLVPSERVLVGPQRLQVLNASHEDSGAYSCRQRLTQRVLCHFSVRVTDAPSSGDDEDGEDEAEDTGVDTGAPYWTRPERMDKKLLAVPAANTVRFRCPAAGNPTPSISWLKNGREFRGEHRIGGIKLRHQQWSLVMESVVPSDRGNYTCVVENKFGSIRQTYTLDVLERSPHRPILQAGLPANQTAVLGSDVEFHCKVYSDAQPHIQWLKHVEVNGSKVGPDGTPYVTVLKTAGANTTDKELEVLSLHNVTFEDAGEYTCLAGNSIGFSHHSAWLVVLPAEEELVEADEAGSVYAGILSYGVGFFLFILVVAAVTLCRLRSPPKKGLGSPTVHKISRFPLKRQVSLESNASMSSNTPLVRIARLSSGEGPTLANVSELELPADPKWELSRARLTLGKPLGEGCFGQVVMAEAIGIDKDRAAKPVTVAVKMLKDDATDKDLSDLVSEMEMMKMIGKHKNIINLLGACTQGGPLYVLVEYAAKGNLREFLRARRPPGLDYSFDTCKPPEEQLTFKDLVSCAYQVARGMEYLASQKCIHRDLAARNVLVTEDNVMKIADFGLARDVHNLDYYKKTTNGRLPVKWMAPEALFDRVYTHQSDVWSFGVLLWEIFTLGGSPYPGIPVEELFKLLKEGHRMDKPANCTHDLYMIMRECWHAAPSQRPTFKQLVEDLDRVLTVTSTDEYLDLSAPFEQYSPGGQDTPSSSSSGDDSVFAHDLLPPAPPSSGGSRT
Test [15] has the same target. Conditions: at 10 µM.
For test [16], the target named is T3, Ephrin type-B receptor 3 (Homo sapiens) (UniProt P54753).
T3 sequence (whole entry): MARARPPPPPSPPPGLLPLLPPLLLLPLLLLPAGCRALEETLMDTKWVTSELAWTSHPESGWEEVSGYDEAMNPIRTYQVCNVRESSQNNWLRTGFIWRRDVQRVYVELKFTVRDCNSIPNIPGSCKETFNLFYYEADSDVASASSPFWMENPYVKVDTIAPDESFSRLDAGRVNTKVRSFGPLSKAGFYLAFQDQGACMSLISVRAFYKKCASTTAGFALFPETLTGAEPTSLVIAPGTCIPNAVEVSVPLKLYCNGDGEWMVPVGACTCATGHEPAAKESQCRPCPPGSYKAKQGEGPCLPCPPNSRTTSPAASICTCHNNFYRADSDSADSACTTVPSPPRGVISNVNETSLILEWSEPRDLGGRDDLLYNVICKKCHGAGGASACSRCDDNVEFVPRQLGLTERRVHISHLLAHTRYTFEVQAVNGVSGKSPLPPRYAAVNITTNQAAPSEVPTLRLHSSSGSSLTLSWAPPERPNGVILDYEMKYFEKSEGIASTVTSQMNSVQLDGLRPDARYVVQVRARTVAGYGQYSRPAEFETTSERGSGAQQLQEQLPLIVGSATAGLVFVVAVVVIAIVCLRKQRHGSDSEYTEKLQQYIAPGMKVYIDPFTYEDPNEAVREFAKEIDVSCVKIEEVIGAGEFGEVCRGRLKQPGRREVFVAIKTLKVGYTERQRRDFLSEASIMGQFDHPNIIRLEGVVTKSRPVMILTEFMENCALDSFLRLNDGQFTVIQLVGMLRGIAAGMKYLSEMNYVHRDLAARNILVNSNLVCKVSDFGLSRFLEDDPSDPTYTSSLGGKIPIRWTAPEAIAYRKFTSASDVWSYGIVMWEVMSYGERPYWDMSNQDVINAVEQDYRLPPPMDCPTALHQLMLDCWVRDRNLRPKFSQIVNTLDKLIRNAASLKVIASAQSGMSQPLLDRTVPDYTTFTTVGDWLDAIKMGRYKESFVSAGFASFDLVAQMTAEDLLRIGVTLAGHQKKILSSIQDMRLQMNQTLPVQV
To be noted: at 10 µM.

Test [17] has as its target Fibroblast growth factor receptor 4 (Homo sapiens) (UniProt P22455). Conditions: at 10 µM.
For test [18], the target named is T4, Ephrin type-B receptor 2 (Homo sapiens) (UniProt P29323).
T4 sequence (whole entry): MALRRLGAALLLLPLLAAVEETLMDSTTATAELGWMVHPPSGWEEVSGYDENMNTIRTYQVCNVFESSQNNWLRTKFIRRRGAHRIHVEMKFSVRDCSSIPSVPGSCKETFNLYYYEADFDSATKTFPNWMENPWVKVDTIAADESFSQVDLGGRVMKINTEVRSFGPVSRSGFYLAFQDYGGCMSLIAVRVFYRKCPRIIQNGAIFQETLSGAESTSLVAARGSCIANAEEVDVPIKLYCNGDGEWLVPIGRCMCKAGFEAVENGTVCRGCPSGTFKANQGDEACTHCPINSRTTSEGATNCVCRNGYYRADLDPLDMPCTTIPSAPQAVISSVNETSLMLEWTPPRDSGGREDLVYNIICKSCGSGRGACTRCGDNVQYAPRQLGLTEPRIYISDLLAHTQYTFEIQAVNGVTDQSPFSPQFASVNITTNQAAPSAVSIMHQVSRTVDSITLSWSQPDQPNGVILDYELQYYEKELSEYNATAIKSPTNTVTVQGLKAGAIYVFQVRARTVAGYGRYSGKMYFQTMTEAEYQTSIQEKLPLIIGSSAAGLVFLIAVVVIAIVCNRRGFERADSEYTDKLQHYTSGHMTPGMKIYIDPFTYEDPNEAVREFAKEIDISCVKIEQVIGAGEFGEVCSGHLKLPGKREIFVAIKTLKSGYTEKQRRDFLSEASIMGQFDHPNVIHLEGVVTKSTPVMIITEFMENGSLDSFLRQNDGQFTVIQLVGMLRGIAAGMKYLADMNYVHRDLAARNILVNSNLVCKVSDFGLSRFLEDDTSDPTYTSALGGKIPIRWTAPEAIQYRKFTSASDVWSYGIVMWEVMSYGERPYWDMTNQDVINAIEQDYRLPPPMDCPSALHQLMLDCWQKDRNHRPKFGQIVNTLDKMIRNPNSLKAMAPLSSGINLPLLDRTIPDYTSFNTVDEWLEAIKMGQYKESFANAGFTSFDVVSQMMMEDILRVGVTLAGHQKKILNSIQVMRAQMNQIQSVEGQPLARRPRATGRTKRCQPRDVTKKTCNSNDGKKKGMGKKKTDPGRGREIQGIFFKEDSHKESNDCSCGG
Conditions: at 10 µM.

For test [19], the target named is T4, Ephrin type-B receptor 2 (Homo sapiens). To be noted: at 1 µM.
Test [20] has as its target T3, Ephrin type-B receptor 3 (Homo sapiens). Conditions: at 1 µM.

What is called residual activity is the signal under treatment as a percentage of the control signal.

Sequence of Tyrosine-protein kinase Fer (Homo sapiens) (P16591 whole entry, looked up): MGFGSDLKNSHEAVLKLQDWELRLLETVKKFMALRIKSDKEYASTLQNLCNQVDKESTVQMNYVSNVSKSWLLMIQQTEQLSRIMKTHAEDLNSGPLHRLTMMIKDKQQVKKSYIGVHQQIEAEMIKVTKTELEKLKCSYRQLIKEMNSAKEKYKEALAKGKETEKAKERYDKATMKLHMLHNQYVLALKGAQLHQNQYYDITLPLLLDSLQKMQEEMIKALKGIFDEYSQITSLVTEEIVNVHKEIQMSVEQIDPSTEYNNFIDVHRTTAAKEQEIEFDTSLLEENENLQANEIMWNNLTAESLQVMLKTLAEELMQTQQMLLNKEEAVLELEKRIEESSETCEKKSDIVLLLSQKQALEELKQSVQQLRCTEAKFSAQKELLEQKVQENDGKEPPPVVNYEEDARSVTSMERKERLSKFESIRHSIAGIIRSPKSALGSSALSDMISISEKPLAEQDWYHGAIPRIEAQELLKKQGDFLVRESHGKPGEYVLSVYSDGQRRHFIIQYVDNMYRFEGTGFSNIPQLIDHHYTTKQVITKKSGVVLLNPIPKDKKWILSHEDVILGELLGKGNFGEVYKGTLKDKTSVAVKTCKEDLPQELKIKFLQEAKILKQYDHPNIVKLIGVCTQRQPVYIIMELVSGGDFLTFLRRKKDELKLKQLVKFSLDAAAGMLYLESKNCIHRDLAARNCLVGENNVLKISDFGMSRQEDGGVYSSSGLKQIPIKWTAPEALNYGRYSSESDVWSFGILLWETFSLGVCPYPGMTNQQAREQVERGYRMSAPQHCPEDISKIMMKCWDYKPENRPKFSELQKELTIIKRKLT
Sequence of Fibroblast growth factor receptor 4 (Homo sapiens) (P22455 22-802 limits assumed): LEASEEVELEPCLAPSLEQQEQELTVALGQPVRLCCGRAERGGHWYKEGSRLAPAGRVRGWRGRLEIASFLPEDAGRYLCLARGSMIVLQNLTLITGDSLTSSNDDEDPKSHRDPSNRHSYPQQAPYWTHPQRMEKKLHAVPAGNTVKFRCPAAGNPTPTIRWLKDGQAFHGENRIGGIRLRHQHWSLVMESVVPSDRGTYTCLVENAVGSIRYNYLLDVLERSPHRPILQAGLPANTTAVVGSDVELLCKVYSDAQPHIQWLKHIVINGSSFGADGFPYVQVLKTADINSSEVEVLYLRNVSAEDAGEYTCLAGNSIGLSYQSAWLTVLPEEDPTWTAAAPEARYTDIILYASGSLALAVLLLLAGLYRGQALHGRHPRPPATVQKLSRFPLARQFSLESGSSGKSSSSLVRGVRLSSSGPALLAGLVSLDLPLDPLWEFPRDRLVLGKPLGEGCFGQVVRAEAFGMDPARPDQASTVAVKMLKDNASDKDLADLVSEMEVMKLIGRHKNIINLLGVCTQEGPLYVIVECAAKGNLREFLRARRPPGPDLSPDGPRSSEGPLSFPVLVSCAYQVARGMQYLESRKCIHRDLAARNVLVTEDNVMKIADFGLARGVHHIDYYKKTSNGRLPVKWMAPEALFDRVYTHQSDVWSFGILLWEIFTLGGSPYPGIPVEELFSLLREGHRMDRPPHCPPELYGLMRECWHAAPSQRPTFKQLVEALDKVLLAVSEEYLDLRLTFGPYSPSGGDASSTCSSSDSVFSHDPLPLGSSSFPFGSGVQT

Take `O=C1Nc2ccccc2/C1=C\c1c(Cl)[nH]c2ccccc12`: the residual activity in test [1] worked out at 117%; in test [2] it was 134%; in test [3], 85%; in test [4], 119%; in [5], 79%.

Consider `CC(C)(C)c1nc2c3ccc(F)cc3c3c(=O)[nH]ccc3c2[nH]1`, for which the residual activity is 99% in test [6]; 51% in test [7]; 9% in test [3]; 119% in test [8]; 67% in [9].

Take `CC(C)N(CCC(=O)c1ccc2ccccc2c1)Cc1ccccc1`: the residual activity in test [10] was 78%; in test [3], 85%; in test [11] it was 125%.

Turning to `CCOc1nc(NC(=O)Cc2cc(OC)ccc2OC)cc(N)c1C#N`, in test [4], the residual activity was 100%.

Turning to `Cn1sc(=O)n(Cc2ccccc2)c1=O`, the residual activity in test [1] came out at 87%; in [2], 80%; in test [12], 87%; in [10], 98%; in [7] it was 95%; in [3], 61%. In addition, the residual activity amounted to 92% in test [11]; 86% in test [13]; 135% in test [14]; 126% in test [15]; 90% in test [9].

As for `CCOC(=O)c1c(C)[nH]c(/C=C2\C(=O)Nc3ccccc32)c1C`, the residual activity in test [7] was 133%; in [3] it was 89%; in [11] it was 98%; in test [13], 80%; in test [4] it was 83%; in [5], 85%.

As for `NC(=O)c1cccc(-c2cc(Nc3ccc(OC(F)(F)F)cc3)ncn2)c1`, the residual activity in test [7] was determined as 147%; in test [3], 95%; in [11] it was 96%; in test [13] it was 92%.

`CSc1nc(-c2ccc(F)cc2)c(-c2ccnc(NC(C)c3ccccc3)c2)[nH]1` (centres undefined): the residual activity came to 80% in test [16]; 99% in test [1]; 88% in test [2]; 85% in test [10]; 126% in [11]; 53% in test [13]. In addition, the residual activity in test [4] was 87%; in [5] it was 68%; in test [15] it was 78%; in test [17], 78%.

Regarding `CCN1/C(=C/C(C)=O)Sc2ccc(OC)cc21`, the values for the residual activity in test [12] and in [10] were 75% and 69%, respectively.

Consider `Fc1ccc(-c2nc3n(c2-c2ccncc2)CCS3)cc1`, for which the residual activity was found to be 91% in test [18] and 137% in test [11].

With `Nc1ncnc2c1cnn2-c1ccccc1`, the residual activity in [1] turned out to be 95%; in [2] it was 102%; in test [7] it was 137%; in test [3], 95%; in test [11], 127%; in test [13], 94%. In addition, the residual activity in [4] came to 96%; in test [5], 83%; in test [14], 76%; in [15] it was 83%; in [17], 97%.

As for `COc1ccc(-c2cnc3c(-c4ccsc4)cnn3c2)cc1`, the residual activity in test [1] worked out at 123%; in test [2], 122%; in test [7], 141%; in [14], 93%; in [15], 124%.

As to `CC(C)[C@H](CO)Nc1nc(Nc2cc(N)cc(Cl)c2)c2ncn(C(C)C)c2n1`, the residual activity in test [19] is 92%; in [18], 7%; in test [20] it was 92% (inactive); in [16] it was 116%; in test [1], 57%; in test [2] it was 6%. The residual activity in test [10] is 84%; in test [7], 42%; in test [3] it was 3%; in [4], 84%; in [5] it was 22%; in [14] it was 92%. Moreover, the residual activity in test [15] amounted to 20%; in test [17], 88%; in test [9], 88%.

Turning to `O=S(=O)(NCCNC/C=C/c1ccc(Br)cc1)c1cccc2cnccc12`, the residual activity stood at 74% in test [10], 30% in [3], 35% in test [13] and 80% in test [15].

Values taken from ChEMBL document CHEMBL2218924, “A broad activity screen in support of a chemogenomic map for kinase signalling research and drug discovery” (Biochem J, 2013).
